This note sets out measurements from PubChem BioAssay (NCI).

Each structure is given as a SMILES string. This is part of a sample that, as a whole, favours compounds with a hit. Of some 83,000 tested, about 20% had one in any assay.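 96-well plates, one dose, 48 hours. Percent growth reported; active if below 10.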 A number with no mark means an inactive call. Calls of active or inactive are those of the source.

In this test the test system is HL-60(TB) leukemia. As to the kind of experiment: NCI-60 one-dose screen, 48 h (100 = growth as untreated, 0 = no growth, -100 = all killed). Conditions: 10 µM unless noted.
Regarding `Cc1ccccc1C[P+](c1ccccc1)(c1ccccc1)c1ccccc1`, the growth is 1.16% (active). With `COc1ccc(-c2nc(-c3nc4ccc(OC)cc4[nH]3)c3ccccn23)cc1` the figure was 52.1%; with `COc1ccc2[nH]c3nc4cnccc4cc3c2c1`, 108%. With `COc1cc(-c2nn(-c3cccc(NC(=O)c4ccc(N5CCOCC5)c(C(F)(F)F)c4)c3)cc2-c2ccncc2)ccc1Cl` the figure was -8.08% (active); with `CCSc1nc2scc(C)c2c(=O)[nH]1`, 99.8%.
